Screening data deposited in PubChem by several laboratories.
The list is not random: actives were taken first. Their share in the collection is about 2.5%.
GC-B act: GC-B (human) receptor activation; P20594; HEK293-GC-B cells, CNP EC30, cGMP TR-FRET; 0% at EC30 CNP, 100% saturating CNP; activation, % at 10 µM; 370,000 compounds, 0.11% hits; AID 1920062;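 active means activation at 10 µM reaching about 35% in either raw or pattern-adjusted values, limit read from the data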
HSF1 activator: increases HSF-1 driven luciferase reporter signal; NIH3T3-HGL HSF-1 luciferase reporter, MG132, 8 h; 100% = twice DMSO control signal; activation, % at 9 µM; 300,000 compounds, 1.7% hits; AID 504408;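 active means mean replicate activation of at least 50% with a set share of replicates each reaching 50%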
NPR1 activator: GC-A (human) enzyme activation; P16066; HEK293 GC-A cells, cGMP TR-FRET, EC30 ANP; 0% at EC30 ANP, 100% saturating ANP; activation, % at 10 µM; 370,000 compounds, 0.14% hits; AID 1671463; in the data active means activation above about 40%
Target sequence (P16066 whole entry, looked up): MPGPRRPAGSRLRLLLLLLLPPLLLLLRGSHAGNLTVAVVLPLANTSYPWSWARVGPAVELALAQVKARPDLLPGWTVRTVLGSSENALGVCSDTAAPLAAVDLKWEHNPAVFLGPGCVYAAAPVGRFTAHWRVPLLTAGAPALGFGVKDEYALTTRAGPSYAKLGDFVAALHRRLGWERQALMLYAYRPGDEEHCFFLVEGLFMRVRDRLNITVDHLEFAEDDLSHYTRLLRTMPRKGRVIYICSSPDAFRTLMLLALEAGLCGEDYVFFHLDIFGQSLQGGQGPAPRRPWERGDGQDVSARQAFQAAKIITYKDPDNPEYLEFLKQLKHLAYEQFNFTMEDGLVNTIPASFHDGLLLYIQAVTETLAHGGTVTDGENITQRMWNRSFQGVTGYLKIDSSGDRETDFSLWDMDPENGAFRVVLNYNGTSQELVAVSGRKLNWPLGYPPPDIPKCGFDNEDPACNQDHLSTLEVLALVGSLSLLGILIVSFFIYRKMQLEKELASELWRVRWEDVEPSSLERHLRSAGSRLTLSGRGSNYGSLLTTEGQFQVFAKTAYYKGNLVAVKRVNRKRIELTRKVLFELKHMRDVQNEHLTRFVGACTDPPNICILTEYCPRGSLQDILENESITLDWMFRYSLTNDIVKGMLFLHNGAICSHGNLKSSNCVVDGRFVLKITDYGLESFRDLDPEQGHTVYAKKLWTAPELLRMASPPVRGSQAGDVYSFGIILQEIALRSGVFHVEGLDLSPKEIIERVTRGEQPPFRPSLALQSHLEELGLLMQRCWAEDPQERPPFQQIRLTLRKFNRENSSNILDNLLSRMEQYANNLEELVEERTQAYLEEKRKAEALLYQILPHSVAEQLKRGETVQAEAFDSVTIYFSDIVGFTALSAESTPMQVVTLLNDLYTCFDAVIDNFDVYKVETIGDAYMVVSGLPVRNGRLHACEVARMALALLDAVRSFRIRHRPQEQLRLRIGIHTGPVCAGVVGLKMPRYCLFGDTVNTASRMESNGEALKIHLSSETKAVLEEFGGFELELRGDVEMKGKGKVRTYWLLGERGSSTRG
aDG glyco act: alpha-DG glycosylation activation | Pro5-aDG cells, alpha-DG glycosylation AlphaScreen (IIH6); 0% Pro5, 100% B10-LARGE cell signal | activation, % at 10 µM | 360,000 compounds, 0.22% hits;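 active means activation of at least 8% versus controls, or a plate z-score of at least 8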;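 further: Pro5 are CHO cells carrying HIG-tagged alpha-DG that lacks glycosylation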
HSF1 inhib: HSF1 inhibition; 300,000 compounds, 0.77% hits; activity change, negative = inhibition, % at 7.5 µM (by protocol); NIH3T3-HGL HSE-luciferase, MG132-induced, luminescence 8 h; active compounds read low; AID 2098;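 active means more than half of replicate wells show activity change below -50%, luminescence cut by over half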;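 further: luciferase reports HSF-1 transcriptional activity via heat shock element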
Dyrk1A ADPGlo: inhibitors of rat Dyrk1A kinase; ADP-Glo luminescence, NFATc1 peptide; inhibition, % at 12.5 µM; 310,000 compounds, 0.43% hits; AID 504441; in the data active means inhibition above about 50%
Hits are given with their value; - = inactive; . = not tested or not shown.

SMILES | GC-B act | HSF1 activator | NPR1 activator | aDG glyco act | HSF1 inhib | Dyrk1A ADPGlo
Cc1ccc(OCCCOc2ccc(Cl)cc2Cl)c([N+](=O)[O-])n1 | - | . | - | . | . | .
COc1ccc(NC(=S)Nc2ccccc2)cn1 | - | - | - | - | - | -
COc1ccc(N2CCN(CCCNS(=O)(=O)c3ccc4c(c3)oc(=O)n4C)CC2)cc1 | - | - | - | - | - | -
O=C(NNC(=O)c1ccccc1[N+](=O)[O-])c1ccccc1[N+](=O)[O-] | - | . | - | - | . | -
COc1ccccc1N=c1sc2ccccc2n1C | - | - | - | - | - | -
O=c1[nH]c(SCc2cccc(F)c2)nc2c1CCCC2 | - | 63 | - | - | - | -
COC(=O)[C@@H]1C[C@]2(OC(=O)c3ccccc3)C=CC(=O)C[C@@H]2N1C(=O)OCc1ccccc1 | - | 73 | - | - | - | -
N#Cc1ccsc1NC(=O)c1ccc(Cl)c([N+](=O)[O-])c1 | - | - | - | - | - | -
Cc1ccc(S(=O)(=O)Nc2nc3n(n2)C(c2ccc(Cl)cc2)CC(=O)N3)cc1 (stereo unspecified) | - | - | - | - | - | -
Cc1nonc1OCCNCCNc1ccc([N+](=O)[O-])cc1Cl | - | 77 | - | - | - | -
COc1cc(C(=O)Nc2ccc3c(c2)OCO3)ccc1-n1cnnn1 | - | - | - | - | - | -
O=C(/C(=C/c1ccc(Cl)cc1)c1nc2ccccc2[nH]1)c1cccs1 | . | 241 | . | - | - | -
O=C(O)c1ccccc1COc1ccccc1Cl | - | - | - | - | -56.5 | -
CCOC(=O)c1cccc(S(=O)(=O)N(CCO)Cc2cc3cc(OC)c(OC)cc3[nH]c2=O)c1 | - | - | - | - | - | -
CC(/C=N/N1CCN(c2ccc(C)cc2)CC1)=C\c1ccccc1 | - | - | - | - | - | -
CC1CCN(C(=O)C2CCC(CNS(=O)(=O)c3ccc4c(c3)C(C)(C)C(=O)N4C)CC2)CC1 (stereo unspecified) | - | . | - | - | . | .
Cc1n[nH]c(=S)c2nn(-c3ccccc3)c(C)c12 | . | - | . | . | - | .
N#Cc1ccsc1NC(=O)CSc1nnc(-c2ccccc2)o1 | - | 56 | - | - | - | -
Nc1cccc(-c2c[nH]c3ncc(-c4cccnc4)cc23)c1 | . | . | . | - | . | 77.4
O=C(O)C1(S(=O)(=O)c2ccc(Cl)cc2)CCC1 | - | - | - | - | - | -
CC(=O)OCCN1C(=O)c2ccc(-c3nc4ccccc4c(=O)o3)cc2C1=O | - | - | 47 | - | - | -
O=C(COC(=O)c1ccc(O)cc1)Nc1ccc(OC(F)F)cc1 | - | - | - | - | - | -
Oc1ccccc1C(Nc1nccs1)c1ccc2cccnc2c1O (stereo unspecified) | - | - | - | - | -57 | -
CCN(CC)C(=O)c1sc2c(c1C)c(=O)n(-c1ccc(OC)cc1OC)c(=O)n2CC(=O)c1ccccc1 | - | - | - | - | - | .
CCCCSC1=C(C#N)C(c2ccccc2C)CC(=O)N1 (stereo unspecified) | - | - | - | - | -58.9 | -
SMILES | GC-B act | HSF1 activator | NPR1 activator | aDG glyco act | HSF1 inhib | Dyrk1A ADPGlo
CCc1cccc(CC)c1NC(=S)Nc1cccc(Cl)c1Cl | - | - | - | - | - | -
COc1ccc(S(=O)(=O)N2CCCCC2)cc1NC(=O)C1CSC2(C)CCC(=O)N12 (stereo unspecified) | - | - | - | - | - | -
COc1ccc(NC(=O)C2CC2)cc1-n1cnnn1 | - | - | - | - | -72 | -
CC(=NNC(=S)N1CCCC1)c1ccccn1 | - | . | - | - | . | .
CCOc1ccc(S(N)(=O)=O)cc1-c1nc2c(C(C)(C)C)nn(C)c2c(=O)[nH]1 | 61 | - | 52 | - | - | -
COc1ccc(OC)c(CNC(=O)c2[nH]c(C(F)(F)F)nc2-c2ccccc2)c1 | - | . | - | - | . | .
COc1ccc(C(=O)N/C(=C\c2cc(OC)c(OC)cc2[N+](=O)[O-])C(=O)NCCO)cc1 | - | . | - | - | . | -
C=CCc1ccc(OCC(O)COCC)c(OC)c1 (stereo unspecified) | - | - | - | - | - | -
COc1ccc(-c2nnc(-c3cccs3)o2)cc1OC | - | 60 | - | - | - | -
NNc1nc2c(-c3ccc(Cl)cc3)nnn2c2ccccc12 | - | 73 | - | - | - | -
CCOc1ccc2nc(SCC(=O)c3cccs3)sc2c1 | - | 60.9 | - | - | - | -
COC(=O)c1cc(OC)c(OC)cc1NC(=S)NC(=O)c1ccco1 | - | 73 | - | - | - | -
O=C(C1CCCN(Cc2ccccc2)C1)N1CCc2ccccc2C1 (stereo unspecified) | - | - | - | - | - | -
Cc1cc(=O)[nH]c(-n2ncc(C#N)c2N)n1 | - | 69.5 | - | - | - | -
Cc1cnc(NC(=O)CSc2nnc(COc3c(C)cccc3C)o2)s1 | 97 | - | - | - | - | -
Nc1c(C(=O)NCc2ccccc2)sc2nc(N3CCOCC3)c3c(c12)CCCC3 | 36 | - | 43 | - | - | -
Cc1cc2nc3c(=O)n(CCc4ccccc4)c(=O)[nH]c3nc2cc1N | - | 59.0 | - | - | - | .
C=CCOc1ccn(C)c(=O)n1 | - | - | - | - | -55 | -
Cc1cn2c(nc(=O)c3cccnc32)s1 | - | - | - | - | -75.4 | -
CC(Oc1ccc(Cl)cc1Cl)C(=O)OCn1nnc2ccccc2c1=O (stereo unspecified) | - | - | - | - | - | -
CN(C)S(=O)(=O)c1ccc(C(=O)Nc2nc(-c3cccs3)cs2)cc1 | - | - | - | - | - | -
CCCNC(=O)c1nn2cc(Br)cnc2c1Cl | - | - | - | - | - | -
C=CCOC(=O)C1=C[C@H](c2cn(C(C)=O)c3ccccc23)C[C@H](OCc2ccc(CO)cc2)O1 | - | - | - | - | - | -
CCOc1cc(OCC)cc(C(=O)Nc2cccnc2)c1 | - | 59 | - | - | - | -
C[C@H](NC(=O)OC(C)(C)C)c1nnc(SCC(=O)Nc2cccc(Cl)c2)o1 | - | - | - | - | - | -
O=C(N/N=C/c1cn(-c2ccccc2)nc1-c1ccc2c(c1)OCCO2)c1ccncc1 | - | 107 | - | - | - | -
Cc1nc(Nc2nc(CSc3ccc(Cl)cc3)cc(=O)[nH]2)nc2ccccc12 | - | 61 | - | - | - | -
